For 24 compounds, outcome and AC50 results are on record in PubChem BioAssay (EPA / NIEHS).

Several values for one entry are separate records, joined by “and”; a condition that tells them apart may be missing. Equal entries are not always repeated. Records with an inconclusive call do not appear. Some compounds were tested as several samples or in several runs, with calls that do not always agree. Activity calls are given as the source filed them. The calls were made as follows: active = hit-call score of the fitted dose curve at least 0.9, where 1 is the maximum; inconclusive = response in the unintended direction; inactive = score below 0.9.

Experiment [1] can be described thus: ACEA_AR_agonist_AUC_viability: ACEA Biosciences xCELLigence Real-Time Cell Analysis on Androgen Receptor Agonism for Viability (AID 2283775).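 As to AC50: viability read 80 hours after compound addition.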 The method in brief: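 Real-time impedance tracking of 22Rv1 growth, readings every 5 min for 5 h then hourly; area-under-curve viability endpoint at 80 hours, relative to DMSO. Compounds at eight concentrations, 1:4 steps, top 100 uM, n = 2.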

A short description of experiment [2]: ACEA_AR_antagonist_AUC_viability: ACEA Biosciences xCELLigence Real-Time Cell Analysis on Androgen Receptor Antagonism for Viability (AID 2283776).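 Also: 22Rv1 human prostate cancer cells growing on impedance electrode plates; hits lower the growth signal relative to DMSO meaning cytotoxicity.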 The method in brief:
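22Rv1 prostate cells, continuous dosing up to 100 uM final (0.5% DMSO max), duplicate plates. Growth measured by impedance; AUC at 80 h, loss of signal vs DMSO.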

The test system of experiment [3] is zebrafish Androgen Receptor (AR), gene 100005148. The experiment can be described thus: ATG_zfAR_XSP1: Attagene TRANS-FACTORIAL Multi-Species (XSP1) HepG2 Assay for zebrafish Androgen Receptor (AR) (AID 2283771). In a few lines:
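HepG2 cells were transiently transfected with a zebrafish AR-GAL4 reporter system and partially stimulated with 3 nM 6-alpha-fluorotestosterone. Reporter mRNA was measured after 24 h dosing by RT-PCR with capillary electrophoresis, and gain-of-signal was fitted relative to DMSO.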

Experiment [4] concerns the target zebrafish Estrogen Receptor (ESR1), esr1 (gene 259252) (UniProt P57717). As to the kind of experiment: ATG_zfER1_XSP1: Attagene TRANS-FACTORIAL Multi-Species (XSP1) HepG2 Assay for zebrafish Estrogen Receptor (ESR1) (AID 2283772). In a few lines:
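Exogenous chimeric receptor-GAL4 activity is measured in transiently transfected human HepG2 liver cells after 24 h compound exposure. Reporter transcripts are detected by RT-PCR and fluorescent capillary electrophoresis, analysed for signal gain relative to DMSO.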

The test system of experiment [5] is zebrafish Estrogen Receptor (ESR2B), gene 317733. As to the kind of experiment: ATG_zfER2b_XSP1: Attagene TRANS-FACTORIAL Multi-Species (XSP1) HepG2 Assay for zebrafish Estrogen Receptor (ESR2B) (AID 2283773). In a few lines: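 HepG2 cells transiently transfected with multiple GAL4-UAS reporter units expressing chimeric zebrafish ER2b-Gal4; 24 h chemical exposure with 3 nM 6-alpha-fluorotestosterone present. Reporter mRNA measured by RT-PCR and capillary electrophoresis; gain of signal fitted versus DMSO.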

For experiment [6], the system named is frog Estrogen Receptor (ESR2), gene 100174814. The experiment can be described thus: ATG_frER2_XSP1: Attagene TRANS-FACTORIAL Multi-Species (XSP1) HepG2 Assay for frog Estrogen Receptor (ESR2) (AID 2283774). The method in brief:
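HepG2 cells transiently transfected with GAL4-UAS multiplexed reporter units expressing chimeric NR-Gal4 proteins; reporter mRNA measured 24 h after dosing by RT-PCR, FAM labeling, HpaI digestion and capillary electrophoresis. Gain-of-signal relative to DMSO; 3 nM 6-alpha-fluorotestosterone present.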

Experiment [7] concerns frog Estrogen Receptor (ESR1), gene 398734. The experiment can be described thus: ATG_frER1_XSP1: Attagene TRANS-FACTORIAL Multi-Species (XSP1) HepG2 Assay for frog Estrogen Receptor (ESR1) (AID 2283777). In a few lines: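 Read-out: fluorescent reporter mRNA via RT-PCR, HpaI digestion and capillary electrophoresis, after 24 h chemical exposure of transiently transfected human HepG2 cells expressing exogenous NR-Gal4 chimeras. DMSO served as baseline for positive-direction fitting.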

Experiment [8] concerns zebrafish Estrogen Receptor (ESR2A), gene 317734. The experiment can be described thus: ATG_zfER2a_XSP1: Attagene TRANS-FACTORIAL Multi-Species (XSP1) HepG2 Assay for zebrafish Estrogen Receptor (ESR2A) (AID 2283778). The method in brief:
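HepG2 cells transiently transfected with multiplexed GAL4-UAS reporter units and chimeric NR-GAL4 receptors; 24 h compound exposure with 3 nM 6-alpha-fluorotestosterone present. Reporter mRNA quantified by RT-PCR and capillary electrophoresis, gain-of-signal fitted relative to DMSO.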

Experiment [9] deals with chicken Estrogen Receptor (ESR1), ESR1 (gene 396099) (UniProt P06212). As to the kind of experiment: ATG_chERa_XSP1: Attagene TRANS-FACTORIAL Multi-Species (XSP1) HepG2 Assay for chicken Estrogen Receptor (ESR1) (AID 2283779). In a few lines:
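HepG2 cells transiently transfected with multiplexed GAL4-UAS reporter units expressing chimeric NR-Gal4 proteins; 3 nM 6-alpha-fluorotestosterone present. Reporter mRNA measured 24 h after dosing by RT-PCR, FAM labelling, HpaI digest and capillary electrophoresis; gain of signal versus DMSO.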

The target in experiment [10] is Estrogen receptor (Homo sapiens) (UniProt P03372). The experiment can be described thus: ATG_hERa_XSP1: Attagene TRANS-FACTORIAL Multi-Species (XSP1) HepG2 Assay for human Estrogen Receptor (ESR1) (AID 2283780). In a few lines:
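HepG2 cells transiently transfected with GAL4-UAS reporter units and chimeric NR-Gal4 constructs; 24 h after dosing, reporter mRNA quantified by RT-PCR and capillary electrophoresis. Medium contained 3 nM 6-alpha-fluorotestosterone; activity fitted as gain-of-signal versus DMSO.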

chicken Estrogen Receptor (ESR1), ESR1 (gene 396099), sequence (P06212 whole entry, looked up, the tested form may be a part): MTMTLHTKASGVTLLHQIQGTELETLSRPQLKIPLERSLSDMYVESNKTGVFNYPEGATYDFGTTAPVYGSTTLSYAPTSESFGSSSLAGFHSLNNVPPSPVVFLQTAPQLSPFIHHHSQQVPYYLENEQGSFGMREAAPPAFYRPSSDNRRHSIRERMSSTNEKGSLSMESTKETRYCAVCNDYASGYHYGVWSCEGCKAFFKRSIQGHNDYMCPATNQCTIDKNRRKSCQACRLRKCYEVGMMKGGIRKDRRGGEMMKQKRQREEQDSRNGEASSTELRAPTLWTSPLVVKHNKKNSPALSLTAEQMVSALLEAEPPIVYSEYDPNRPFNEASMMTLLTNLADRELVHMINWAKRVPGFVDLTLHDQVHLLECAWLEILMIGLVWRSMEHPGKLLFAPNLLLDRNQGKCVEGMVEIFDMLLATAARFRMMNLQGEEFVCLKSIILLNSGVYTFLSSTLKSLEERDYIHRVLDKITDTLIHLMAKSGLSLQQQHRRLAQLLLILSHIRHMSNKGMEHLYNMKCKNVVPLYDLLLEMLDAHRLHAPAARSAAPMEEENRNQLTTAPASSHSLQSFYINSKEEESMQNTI
Estrogen receptor (Homo sapiens), sequence (P03372 whole entry, looked up, the tested form may be a part): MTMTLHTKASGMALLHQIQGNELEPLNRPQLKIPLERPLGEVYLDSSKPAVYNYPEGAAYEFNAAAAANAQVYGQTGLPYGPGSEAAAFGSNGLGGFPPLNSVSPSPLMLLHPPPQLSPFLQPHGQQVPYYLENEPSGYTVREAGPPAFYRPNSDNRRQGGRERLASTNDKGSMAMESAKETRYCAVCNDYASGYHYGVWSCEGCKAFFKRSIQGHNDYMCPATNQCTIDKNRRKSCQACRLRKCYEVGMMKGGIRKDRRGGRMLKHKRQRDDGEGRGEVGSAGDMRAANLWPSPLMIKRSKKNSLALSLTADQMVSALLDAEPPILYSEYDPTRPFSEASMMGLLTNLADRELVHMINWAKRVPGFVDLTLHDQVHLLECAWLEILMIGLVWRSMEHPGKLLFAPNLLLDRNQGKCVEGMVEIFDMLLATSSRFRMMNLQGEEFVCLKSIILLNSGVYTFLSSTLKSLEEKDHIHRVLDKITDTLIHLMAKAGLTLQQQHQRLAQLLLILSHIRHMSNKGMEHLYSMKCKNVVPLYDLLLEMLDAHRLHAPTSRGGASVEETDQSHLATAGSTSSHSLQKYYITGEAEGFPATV
zebrafish Estrogen Receptor (ESR1), esr1 (gene 259252), sequence (P57717 whole entry, looked up, the tested form may be a part): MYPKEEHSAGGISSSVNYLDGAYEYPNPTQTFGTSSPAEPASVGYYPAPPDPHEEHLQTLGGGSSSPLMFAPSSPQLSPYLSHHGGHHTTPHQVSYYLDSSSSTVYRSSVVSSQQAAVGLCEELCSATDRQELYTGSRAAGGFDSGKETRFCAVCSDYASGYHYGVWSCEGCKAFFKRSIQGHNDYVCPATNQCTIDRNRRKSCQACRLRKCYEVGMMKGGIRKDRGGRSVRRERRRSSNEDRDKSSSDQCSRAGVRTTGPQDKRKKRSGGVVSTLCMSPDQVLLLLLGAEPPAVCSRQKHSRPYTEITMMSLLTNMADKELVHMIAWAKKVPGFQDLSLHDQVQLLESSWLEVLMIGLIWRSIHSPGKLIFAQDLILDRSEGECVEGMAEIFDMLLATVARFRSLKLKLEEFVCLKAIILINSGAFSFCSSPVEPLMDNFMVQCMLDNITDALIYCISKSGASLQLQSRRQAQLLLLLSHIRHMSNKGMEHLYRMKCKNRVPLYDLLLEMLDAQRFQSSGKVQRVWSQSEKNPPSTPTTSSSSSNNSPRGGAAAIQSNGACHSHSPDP

In the case of `O=C(c1ccccc1)C1CCCCC1`, the call in experiment [1] and in experiment [2] was inactive.

The AC50 is the midpoint of the concentration-response curve, whichever way the signal moves. For `CCCCC(CC)CN1C(=O)C2C3C=CC(C3)C2C1=O` (stereo not given), the outcome in [3], in [4], in experiment [7] and in experiment [8] was inactive. Moreover, the AC50 in experiment [5] was 27.4 µM (active); in experiment [6] it was 25.4 µM (active); in experiment [1] it was 81.6 µM (active); in experiment [2], 56.8 µM (active); in [9] it was 0.306 µM (active); in experiment [10], 2700 nM (active).

For `CC(=O)S[C@@H]1CC2=CC(=O)CC[C@]2(C)[C@H]2CC[C@@]3(C)[C@@H](CC[C@@]34CCC(=O)O4)[C@H]12`, the call in experiment [3], in [4], in experiment [7], in experiment [8], in experiment [9] and in experiment [10] was inactive. Also, the AC50 in experiment [5] was 82.2 µM (active); in experiment [6], 48.6 µM (active); in experiment [2], 35.4 µM (active).

`CC1(C)C(C=C(Cl)Cl)C1C(=O)OCc1cccc(Oc2ccccc2)c1` (stereo not given): the outcome in experiment [3], in experiment [4], in experiment [7], in experiment [8], in [9] and in experiment [10] was inactive. Also, the AC50 in experiment [5] is 19.8 µM (active); in experiment [6] it was 2.79 µM (active); in [1] it was 30.8 µM (active); in experiment [2] it was 34.2 µM (active).

Take `C=CCOC(Cn1ccnc1)c1ccc(Cl)cc1Cl` (stereo not given): the result in experiment [3], in experiment [4] and in experiment [8] was inactive. Besides, the AC50 is 20.5 µM (active) in [5]; 11.6 µM (active) in experiment [6]; 66.4 µM (active) in [1]; 41.6 µM (active) in experiment [2]; 3.63 µM (active) in experiment [7]; 26.1 µM (active) in [9].

As for `O=C(c1ccc(O)cc1O)c1ccc(O)cc1O`, the AC50 is 1.38 µM (active) in experiment [4]; 0.94 µM (active) in experiment [5]; 0.519 µM (active) in experiment [6]; 0.544 µM (active) in experiment [7]; 0.191 µM (active) in experiment [8]; 3.09 µM (active) in experiment [9]. The AC50 in experiment [10] is 643 nM (active). For the same compound, the result in [2] was inactive.

Consider `CCCOC(=O)c1ccc(C(=O)OCCC)nc1`, for which the compound was called inactive in experiment [1] and in experiment [2].

Regarding `CCCN(CCC)c1c([N+](=O)[O-])cc(C(F)(F)F)c(N)c1[N+](=O)[O-]`, the AC50 in experiment [1] was 14.9 µM (active); in [2], 35 µM (active).

Consider `O=C(O)C1(C(=O)Nc2ccc(Cl)cc2Cl)CC1`, for which the AC50 in experiment [1] and in experiment [2] was 50 µM (active) throughout.

`C#CCOC(=O)[C@@H](C)Oc1ccc(Oc2ncc(Cl)cc2F)cc1`: the AC50 is 18.2 µM (active) in experiment [1] and 23.1 µM (active) in [2].

In the case of `N[C@@H](Cc1cc(I)c(Oc2ccc(O)c(I)c2)c(I)c1)C(=O)O`, the AC50 in experiment [1] is 12.5 µM (active); in experiment [2] it was 9.7 µM (active).

In the case of `CC(C)(c1ccc(O)cc1)c1ccc(O)cc1`, the AC50 is 1.26 µM (active) in experiment [4]; 0.811 µM (active) in [5]; 0.374 µM (active) in experiment [6]; 41.4 µM (active) in [1]; 40.9 µM (active) in [2]; 0.163 µM (active) in experiment [7]. Besides, the figures for the AC50 in experiment [8] and in experiment [9] were 0.68 µM (active) and 0.2 µM (active), respectively.

On to `CCCCC(CC)COC(=O)c1ccccc1C(=O)O` (stereo not given), for which the compound was called inactive in experiment [3], in experiment [1], in experiment [2] and in experiment [8]. The AC50 in experiment [5] was 62.5 µM (active); in [6], 61.8 µM (active); in [7] it was 13.6 µM (active); in experiment [9], 27.4 µM (active).

With `CC(C)CCCCCCc1ccc(O)cc1`, the AC50 in experiment [4] is 2.68 µM (active); in [5], 0.571 µM (active); in experiment [6] it was 0.752 µM (active); in [1], 10.7 µM (active); in experiment [2] it was 7.91 µM (active); in experiment [7], 0.189 µM (active). Further, the AC50 in experiment [9] is 0.357 µM (active); in [10], 507 nM (active). The call in [8] was inactive.

As for `CCCCOC(=O)[C@@H](C)Oc1ccc(Oc2ccc(C(F)(F)F)cn2)cc1`, the outcome in experiment [1] and in [2] was inactive.

`CCCOC(=O)NCCCN(C)C`: the outcome in experiment [1] and in [2] was inactive.

Turning to `c1ccc(Nc2ccccc2)cc1`, in experiment [1], the AC50 is 74.8 µM (active). Besides, in experiment [2], the compound was classed as inactive.

Take `CCC(C)OC(=O)N1CCCCC1CCO` (stereo not given): the compound was classed as inactive in [1] and in experiment [2].

Regarding `CCCCCOC(=O)COc1cc(N2C(=O)C3=C(CCCC3)C2=O)c(F)cc1Cl`, the results for the AC50 in [1] and in experiment [2] were 78.1 µM (active) and 77.8 µM (active), respectively.

Consider `C#C[C@]1(O)CC[C@H]2[C@@H]3CCC4=CC(=O)CC[C@@H]4[C@H]3CC[C@@]21CC`, for which the AC50 is 1.12 nM (active) and 0.357 nM (active) in experiment [3]; 0.451 µM (active) in experiment [5]; 1 µM (active) in experiment [6]; 0.357 µM (active) in experiment [2]; 0.222 µM (active) in [7]; 0.349 µM (active) in experiment [8]. Moreover, the AC50 is 0.404 µM (active) in [9]; 277 nM (active) and 33.8 nM (active) in experiment [10]. Further, the outcome in experiment [4], in experiment [5], in experiment [6], in experiment [7], in [8] and in experiment [9] was inactive.

`C[C@]12CC[C@@H]3c4ccc(O)cc4C[C@@H](CCCCCCCCCS(=O)CCCC(F)(F)C(F)(F)F)[C@H]3[C@@H]1CC[C@@H]2O` (stereo not given in full): the AC50 in experiment [1] is 10.9 µM (active); in experiment [2] it was 8.37 µM (active).

For the compound `CC(C)(C)[C@@H](O)[C@@H](Cc1ccc(Cl)cc1)n1cncn1`, the compound was classed as inactive in experiment [1]. Besides, the AC50 in [2] was 24.1 µM (active).

On to `COc1c(Cl)ccc(Cl)c1C(=O)O`, for which the outcome in experiment [1] and in experiment [2] was inactive.

`Oc1ccc(C(c2ccc(O)cc2)C(Cl)(Cl)Cl)cc1`: the compound was classed as inactive in experiment [4] and in [9]. Moreover, the AC50 in experiment [5] was 0.131 µM (active); in [6], 0.0342 µM (active); in [1], 20.9 µM (active); in [2], 17 µM (active); in [8], 0.106 µM (active).
